Experimental data from PubChem BioAssay.
The source made the active and inactive calls.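 Rule for the calls, unless noted: active = visual image review flags a hit and inhibition of aggregation exceeds 20%; inconclusive = visual hit but inhibition at or below 20%; inactive = no hit on visual image review.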

Legend:
[1] = inhibitors of TNFa-induced NFkB p65 translocation, primary screen, imaging, HUVEC, MLSMR starter and 10KST1 sets (AID 438;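 active = inhibition above 20% together with a positive visual image hit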;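 note: compound added about 3h40 before a 20 min TNFalpha stimulation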;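 for inhibition: signal is the nuclear over cytoplasmic p65 intensity ratio per well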); details: HUVEC TNFa-induced p65 nuclear translocation; cell count: measured here: nuclei count (cytotoxicity indicator), at 2.08 µM; inhibition: at 2 µM, stronger effect = higher value, 0% TNFa-plus-vehicle, 100% no-TNFa wells
[2] = reduction of polyQ htt aggregates in cells – imaging, exon1htt(103Q)mCFP cells, high-content imaging, primary screen (AID 483); details: exon1htt(103Q)mCFP cell line, aggregate imaging, at 2 µM; inhibition of aggregation: stronger effect = higher value; nuclei count: measured here: cell count, toxicity;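 note: compound exposure lasted 3 days before fixation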;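 for nuclei count: percent of the per-plate median nuclei count of sample wells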
[3] = endothelial E-selectin expression blockers – imaging, HUVEC, immunofluorescence, MLSMR starter and 10KST1 sets, primary screen (AID 487;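 active = visually confirmed hit in the image check and inhibition above 20%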;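 for inhibition: signal is fraction of cell area covered by stained E-selectin grains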;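 for nuclei count: 100% = median nuclei count of all wells on the same plate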); details: HUVEC TNFalpha-induced E-selectin immunofluorescence imaging, at 2 µM; inhibition: stronger effect = higher value; nuclei count: measured here: cell number, toxicity
[4] = biological target: Voltage-gated potassium channel subunit beta-2 (Rattus norvegicus) (UniProt P62483); test: inhibitors of rat Kvbeta2 reductase activity – biochemical, NADPH fluorescence, primary screen (AID 622;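 active = fluorescence slope higher than the sample average by over 3 SD, cut at about -0.22 in these data, passing the limit was not always enough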;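 note: slope of raw intensity against log time taken from 70 to 1610 s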); details: recombinant KvBeta, 4-cyanobenzaldehyde reduction, at 10 µM, stronger effect = higher value
[5] = biological target: Voltage-gated potassium channel subunit beta-2 (Rattus norvegicus) (UniProt P62483); test: enhancers of rat Kvbeta2 NADPH turnover – biochemical, NADPH fluorescence, primary screen (AID 623;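 active = NADPH fluorescence slope more negative than the mean of all samples by about 3 SD, 99.7% confidence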;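 note: fluorescence intensity change per second fitted from 20 to 320 s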); details: Recombinant KvBeta, NADPH fluorescence decrease slope, 10 min; at 10 µM; stronger effect = lower value
[6] = biological target: Alpha-2C adrenergic receptor (Homo sapiens) (UniProt P18825); test: compounds altering alpha2C-coupled GIRK flux – cell-based, HEK293 alpha2C/GIRK1/2, thallium flux, primary screen (AID 624;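 active = fluorescence slope after compound addition differing from the mean of all screened samples at 99.7% confidence, in either direction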;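 note: slope of fluorescence ratio to pre-addition baseline per second over 15 to 24 s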); details: thallium flux BTC fluorescence, at 10 µM, actives lie on both sides
[7] = blockers of RIG-like receptor reporter activation – cell-based, Sendai virus stimulus, luciferase, 10K MLSCN set, TLR/RLR signaling modifier project, primary screen (AID 602276;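 active = inhibition at or above 50% at 10 µM; inactive = inhibition below 50%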;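 note: firefly luciferase from ISG56 promoter only with Renilla not read in this screen; 0% = Sendai virus plus DMSO and 100% = medium plus DMSO without virus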); details: HEK293 RL24 IRF3 luciferase reporter, at 10 µM, stronger effect = higher value
[8] = TLR3 IRF3 reporter activation blockers – cell-based, poly I:C stimulus, luciferase, 10K MLSCN set, primary screen (AID 602277;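 active = inhibition of the reporter signal at or above 50%; inactive = inhibition below 50%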); details: HEK293-TLR3 RL24 IRF3 luciferase reporter, at 10 µM, stronger effect = higher value

Chain of Alpha-2C adrenergic receptor (Homo sapiens) (P18825 whole entry, looked up): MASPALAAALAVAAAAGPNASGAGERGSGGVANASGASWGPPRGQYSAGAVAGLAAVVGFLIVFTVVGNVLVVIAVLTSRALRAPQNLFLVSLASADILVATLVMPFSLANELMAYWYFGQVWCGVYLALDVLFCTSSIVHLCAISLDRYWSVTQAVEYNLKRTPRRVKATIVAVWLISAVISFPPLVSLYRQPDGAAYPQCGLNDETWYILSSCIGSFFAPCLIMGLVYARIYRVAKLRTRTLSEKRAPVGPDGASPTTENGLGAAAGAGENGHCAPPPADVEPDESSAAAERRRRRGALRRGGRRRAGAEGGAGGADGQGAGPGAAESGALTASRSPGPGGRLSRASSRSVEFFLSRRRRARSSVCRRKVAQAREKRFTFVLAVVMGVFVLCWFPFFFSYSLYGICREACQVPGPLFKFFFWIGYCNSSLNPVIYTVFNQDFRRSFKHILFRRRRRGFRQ
Chain of Voltage-gated potassium channel subunit beta-2 (Rattus norvegicus) (P62483 whole entry, looked up): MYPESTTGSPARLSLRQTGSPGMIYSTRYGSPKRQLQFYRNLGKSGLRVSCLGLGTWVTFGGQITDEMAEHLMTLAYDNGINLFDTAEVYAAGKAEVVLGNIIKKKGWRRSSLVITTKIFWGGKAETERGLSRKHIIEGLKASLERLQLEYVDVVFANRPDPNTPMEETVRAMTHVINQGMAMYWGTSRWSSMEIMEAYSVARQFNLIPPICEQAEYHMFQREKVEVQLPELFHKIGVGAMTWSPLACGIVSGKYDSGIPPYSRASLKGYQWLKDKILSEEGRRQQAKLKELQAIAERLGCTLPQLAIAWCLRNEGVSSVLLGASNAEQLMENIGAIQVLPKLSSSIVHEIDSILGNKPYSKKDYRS

| SMILES | cell count [1] | inhibition [1] | inhibition of aggregation [2] | nuclei count [2] | inhibition [3] | nuclei count [3] | fluorescence slope [4] | NADPH fluorescence slope [5] | slope [6] | inhibition [7] | inhibition [8] |
| --- | --- | --- | --- | --- | --- | --- | --- | --- | --- | --- | --- |
| C=CCn1c(SCC(=O)NC2CCCCC2)nnc1-c1sc(N)nc1C | 639 | -7.3% (inactive) | -12.7% (inactive) | 101% | -100% (inactive) | 125% | -0.516 (inactive) | -3.2e-05 (inactive) | 0.00387 (inactive) | 16.9% (inactive) | 16.4% (inactive) |
| COCCn1c(C)cc(C(=O)CSc2nc3ccccc3c(=O)[nH]2)c1C | 287 | -9.5% (inactive) | -2.6% (inactive) | 95.3% | -22.3% (inactive) | 114% | -0.595 (inactive) | -3.8e-05 (inactive) | 0.00437 (inactive) | -28% (inactive) | -89.1% (inactive) |
| CCOC(=O)c1ccc(NS(=O)(=O)c2cccc3nsnc23)cc1 | 387 | -6.2% (inactive) | 18.9% (inactive) | 83.1% | -63.9% (inactive) | 104% | -0.409 (inactive) | 4.3e-05 (inactive) | 0.00792 (inactive) | -5.26% (inactive) | 0.648% (inactive) |
| CCOC(=O)N1CCC(NC(=O)c2ccc3c(c2)sc2nc(-c4cccc(OC)c4)cn23)CC1 | 415 | 8% (inactive) | 8.8% (inactive) | 93.6% | -3.7% (inactive) | 108% | -0.485 (inactive) | -2.7e-05 (inactive) | 0.00825 (inactive) | -22.7% (inactive) | -70.4% (inactive) |
| O=C(Nc1ccc(F)cc1)N(CCCN1CCOCC1)Cc1cc2cc3c(cc2[nH]c1=O)OCO3 | 633 | -3% (inactive) | -34.9% (inactive) | 105% | -27.7% (inactive) | 114% | -0.362 (inactive) | -4.4e-05 (inactive) | 0.00497 (inactive) | 15.6% (inactive) | 28.6% (inactive) |
| CCc1ccc(Nc2cc(=O)n(C3CCCCC3)c(=O)[nH]2)cc1 | 385 | 3.9% (inactive) | -8.7% (inactive) | 104% | -1.5% (inactive) | 121% | -0.579 (inactive) | -2.4e-05 (inactive) | 0.00696 (inactive) | -13.5% (inactive) | -97.2% (inactive) |
| COc1cc(C(=O)Nc2nc(-c3cccs3)cs2)cc(OC)c1OC | 475 | -4.8% (inactive) | -20.4% (inactive) | 98.7% | -18.4% (inactive) | 106% | -0.507 (inactive) | -6.5e-06 (inactive) | 0.00722 (inactive) | -6.01% (inactive) | -12% (inactive) |
| COc1cc(C(=O)Nc2cc(C)ccn2)cc(OC)c1OC | 298 | -1.9% (inactive) | 4.3% (inactive) | 98.4% | -87% (inactive) | 113% | -0.472 (inactive) | 3.1e-06 (inactive) | 0.00568 (inactive) | -4.57% (inactive) | 7.2% (inactive) |
| COC(=O)c1cn(NC(=O)C2CCCO2)c(=O)c2ccccc12 (stereo unspecified) | 415 | -2.5% (inactive) | 12.6% (inactive) | 103% | -39.1% (inactive) | 89.7% | -0.462 (inactive) | -3.7e-05 (inactive) | 0.0068 (inactive) | 11.6% (inactive) | 20.9% (inactive) |
| CCCCn1c(=O)[nH]c(=O)c2c1nc(-c1ccncc1)n2CCOC | 542 | -15.4% (inactive) | -7.3% (inactive) | 107% | -19.9% (inactive) | 138% | -0.446 (inactive) | -4.3e-05 (inactive) | 0.00406 (inactive) | 0.301% (inactive) | 33.4% (inactive) |
| COc1ccc(-c2[nH]c(-c3cccc(OC)c3)nc2SCC(=O)NCc2ccco2)cc1 | 672 | 10.5% (inactive) | 5.3% (inactive) | 102% | -5.4% (inactive) | 124% | -0.484 (inactive) | -1.7e-05 (inactive) | 0.00547 (inactive) | 10.3% (inactive) | 4.41% (inactive) |
| C=CCSc1nc(N)c(C(=O)Nc2ccccc2C)cc1C(N)=O | 775 | 1.4% (inactive) | 15.6% (inactive) | 96.4% | -142% (inactive) | 124% | -0.46 (inactive) | 1.4e-05 (inactive) | 0.00326 (inactive) | -4.85% (inactive) | 24.2% (inactive) |
| COCCCNC(=O)C1CCN(C(=O)Nc2ccc(Cl)cc2)CC1 | 577 | 5% (inactive) | 18.9% (inactive) | 96.2% | 33.6% (inactive) | 82.1% | -0.457 (inactive) | 1.1e-05 (inactive) | 0.00588 (inactive) | 11.2% (inactive) | 34.3% (inactive) |
| CCN(CC)S(=O)(=O)c1ccc(F)cc1 | 630 | 2.4% (inactive) | -0.6% (inactive) | 100% | -75.6% (inactive) | 114% | -0.506 (inactive) | -0.000197 (inactive) | 0.00613 (inactive) | 13.9% (inactive) | 19.3% (inactive) |
| CCCOc1ccccc1NC(=O)c1c(-c2ccccc2)noc1C | 800 | 4.6% (inactive) | 8.8% (inactive) | 111% | -43.4% (inactive) | 112% | -0.584 (inactive) | -1.4e-05 (inactive) | 0.00575 (inactive) | 10.6% (inactive) | 25.8% (inactive) |
| CCn1c(SCC(=O)Nc2ccc(Cl)cc2)nnc1C1CC1 | 811 | 1.7% (inactive) | 12.1% (inactive) | 127% | -54.5% (inactive) | 97.1% | -0.608 (inactive) | -1.6e-05 (inactive) | 0.00675 (inactive) | 4.41% (inactive) | 17.1% (inactive) |
| COc1nc(NCCc2ccc(OC)c(OC)c2)nc(NC(C)(C)CO)n1 | 336 | -1.4% (inactive) | 13.7% (inactive) | 97.3% | -7% (inactive) | 108% | -0.496 (inactive) | -1.3e-06 (inactive) | 0.00642 (inactive) | 15.5% (inactive) | 11.8% (inactive) |
| O=S(=O)(NCc1ccccc1)c1ccc2c(c1)OCCO2 | 454 | -10.7% (inactive) | -10.8% (inactive) | 100% | -117% (inactive) | 121% | -0.599 (inactive) | -3.9e-05 (inactive) | 0.00569 (inactive) | -0.346% (inactive) | -1.95% (inactive) |
| CCCN(Cc1cc2cc(C)ccc2[nH]c1=O)C(=O)c1cccc(OC)c1 | 594 | 8.2% (inactive) | -3.9% (inactive) | 101% | -74% (inactive) | 107% | -0.506 (inactive) | -5.1e-05 (inactive) | 0.00579 (inactive) | 10.4% (inactive) | 10.9% (inactive) |
| O=C(CSc1nc2ccccc2o1)Nc1ccccc1 | 728 | 11.1% (inactive) | 0.9% (inactive) | 100% | -10.4% (inactive) | 106% | -0.285 (inactive) | -8e-06 (inactive) | 0.00667 (inactive) | -21.3% (inactive) | -87.6% (inactive) |
| O=C(Nc1sc2c(c1C(=O)NCc1ccco1)CCCC2)c1ccc2c(c1)OCO2 | 563 | -10.1% (inactive) | 2.5% (inactive) | 103% | -56% (inactive) | 117% | -0.517 (inactive) | 3.8e-06 (inactive) | 0.00669 (inactive) | -29.8% (inactive) | -179% (inactive) |
| CCOC(=O)Nc1nnc(-c2ccccc2OC)s1 | 613 | -2.7% (inactive) | -8.8% (inactive) | 108% | 10.1% (inactive) | 102% | -0.514 (inactive) | 1.1e-05 (inactive) | 0.00542 (inactive) | -20.9% (inactive) | -24.1% (inactive) |
| Cc1cc(=O)n2nc(N3CCC(C(=O)N4CCN(Cc5ccccc5)CC4)CC3)sc2n1 | 450 | -1% (inactive) | -0.2% (inactive) | 113% | -31.7% (inactive) | 103% | -0.329 (inactive) | -5.5e-05 (inactive) | 0.00533 (inactive) | 7.85% (inactive) | 3.68% (inactive) |
| CCOC(=O)N1CCN(C(=O)CSc2nnc(COc3ccccc3)o2)CC1 | 596 | 4.7% (inactive) | -3.5% (inactive) | 105% | -3.6% (inactive) | 112% | -0.565 (inactive) | 1.8e-05 (inactive) | 0.00595 (inactive) | -13.9% (inactive) | 10.1% (inactive) |
| CN(C)c1oc(-c2ccccc2Cl)nc1C#N | 302 | 4.3% (inactive) | -4.3% (inactive) | 90.7% | 6% (inactive) | 109% | -0.433 (inactive) | -0.000102 (inactive) | 0.00458 (inactive) | 6.71% (inactive) | -0.158% (inactive) |
| COc1ccccc1S(=O)(=O)Cc1ccc(C(=O)N2CCN(c3ccc(C)cc3)C(C)C2)o1 (stereo unspecified) | 566 | 6.1% (inactive) | -8.4% (inactive) | 117% | -2.9% (inactive) | 91.7% | -0.527 (inactive) | -2.9e-05 (inactive) | 0.00593 (inactive) | 16.6% (inactive) | 22.5% (inactive) |
